Inconclusive results are not listed. The source made the active and inactive calls. Calls follow the shape of the dose curve; as a rule, active = well fitted cell-killing curve with a large enough effect in the repeat runs; inconclusive = weak or mixed curves; inactive = flat fitted curve, though single readings scatter.
Experiment: qHTS RealTime-Glo MT Cell Viability Assay in HepG2 cells - 32 hour (AID 1224877); also: nearly all actives have a fitted effect of over 55% in size
Conditions: RealTime-Glo luminescence; series mostly up to 76.8 µM
From the text: U.S. Tox21 Program National Center for Advancing Translational Sciences [NCATS] NIH Chemical Genomics Center [NCGC] U.S. Environmental Protection Agency [EPA] National Institutes of Environmental Health Sciences [NIEHS] National Toxicology Program [NTP] U.S. Food and Drug Administration [FDA] Tox21 Assay Overview: Measure of cell viability is critical in the cell-base assay. Analysis of cell viability is necessary for the characterization of cell responses to cytotoxic drugs and environmental stress. A RealTime-Glo MT Cell Viability Assay to monitor cell viability in real time of continues cell culture during 40 hours of compound treatment was used to screen Tox21 10K library compounds in HepG2 cells. The RealTime-Glo MT Cell Viability Assay is a nonlytic, homogeneous, bioluminescent method to measure cell viability in real time using a simple, plate-based method. The assay involves adding NanoLuc luciferase and a cell-permeant prosubstrate to cells in culture. Viable cells reduce the proprietary prosubstrate to generate a substrate for NanoLuc luciferase. This substrate diffuses from cells into the surrounding culture medium, where it is rapidly used by the NanoLuc Enzyme to produce a luminescent signal. The signal correlates with the number of viable cells, making the assay well suited for cytotoxicity studies.
Tox21 Assay Protocol Summary: The mixture of HepG2 cell suspension and reagents were dispensed at 600cells/6 ul/well in 1536-well tissue culture treated black solid bottom plates using a Multidrop dispenser. After the assay plates were incubated at a 37 C/5% CO2 incubator for 5 hours, 23 nL of compounds dissolved in DMSO, positive and negative controls was transferred to the assay plate by a pintool work station. The plates were incubated at 37 C for 40 hours. The luminescence intensity were measured at 0h, 8h, 16h, 24h, 32h and 40h time points using ViewLux plate reader during compound treatment.
With O=C(NCCc1c[nH]c2ccccc12)c1cccnc1 the outcome was “inactive”.
For Oc1cn2c(n1)Nc1ccc(Cl)c(Cl)c1C2, the activity change, negative = cytotoxic was -1.97% [at 15.8 µM] (inactive).
In the case of Cc1cccc(C)c1OCC(C)N (stereo not given), the outcome is reported as “inactive”.
With COCCOCCOCCOCCOCCO the outcome was “inactive”.
In the case of CC(C)(C)c1cc(CCC(=O)NN)cc(C(C)(C)C)c1O, the outcome is reported as “inactive”.
In the case of C[C@H](CCC(=O)O)[C@H]1CC[C@H]2[C@@H]3C(=O)C[C@@H]4CC(=O)CC[C@]4(C)[C@H]3CC(=O)[C@]12C, the outcome is reported as “inactive”.
For CC(=C(CCOC(=O)C(C)C)SSC(CCOC(=O)C(C)C)=C(C)N(C=O)Cc1cnc(C)nc1N)N(C=O)Cc1cnc(C)nc1N, the outcome was “inactive”.
With CCCCCCN the outcome was “inactive”.
For O=C(O)CCSSCCC(=O)O, the outcome was “inactive”.
With COc1ccc(C2CNC(=O)C2)cc1OC1CCCC1 (stereo not given) the outcome was “inactive”.
For CC[C@H](C)C(=O)O[C@H]1C[C@H](O)C=C2C=C[C@H](C)[C@H](CC[C@@H](O)C[C@@H](O)CC(=O)O)[C@H]21, the outcome was “inactive”.
For CCCCOC(=O)c1ccccc1, the outcome was “inactive”.
For CC(C(=O)O)c1ccc2c(c1)CC(=O)c1ccccc1S2 (stereo not given), the outcome was “inactive”.
With O=C(O)c1cc(Br)c(O)c(Br)c1 the outcome was “inactive”.
For CCCCCCCC/C=C\CCCCCCCC(=O)OCCCC, the activity change, negative = cytotoxic was 6.1% [at 15.8 µM] (inactive).
With O=C1CCCC(=O)O1 the outcome was “inactive”.
For COc1cc(NS(=O)(=O)c2ccc(N)cc2)nc(OC)n1, the outcome was “inactive”.
For COc1ccc2nc(SCc3ncc(C)c(OC)c3C)[nH]c2c1, the outcome was “inactive”.
With O=C(/N=N/C(=O)OCc1ccccc1)OCc1ccccc1 the outcome was “inactive”.
For Cc1nc2n(c(=O)c1CCN1CCC(c3noc4cc(F)ccc34)CC1)CCC[C@H]2O, the activity change, negative = cytotoxic was 0.664% [at 15.8 µM] (inactive).
With O=C1c2ccccc2C(=O)N1CCl the outcome was “inactive”.
In the case of O=C(O)Cc1cn(-c2ccccc2)nc1-c1ccc(Cl)cc1, the outcome is reported as “inactive”.
With CCN1CCc2nc(N)oc2CC1 the outcome was “inactive”.
In the case of C=C(C)C(=O)OCCN(CC)CC, the outcome is reported as “inactive”.
With CC(C)=O the outcome was “inactive”.
For Nc1ncnc(Nc2ccccc2)n1, the outcome was “inactive”.
In the case of C[C@@H]1O[C@@H](O[C@@H]2[C@@H](O)[C@H](OCCc3ccc(O)c(O)c3)O[C@H](CO[C@@H]3O[C@H](CO)[C@@H](O)[C@H](O)[C@H]3O)[C@H]2OC(=O)/C=C/c2ccc(O)c(O)c2)[C@H](O)[C@H](O)[C@H]1O, the outcome is reported as “inactive”.
With O=S(=O)(O)c1ccc2cc(O)c(S(=O)(=O)O)cc2c1 the outcome was “inactive”.
For Cc1cccc2nccnc12, the outcome was “inactive”.
In the case of CCOc1cc(NC(C)=O)ccc1C(=O)OC, the outcome is reported as “inactive”.
For CCCCCOC(=O)CCC, the outcome was “inactive”.
With O=C1O[C@@H]2[C@@H](O)[C@H](O)O[C@@H]2[C@H]1O the outcome was “inactive”.
For CC1COc2ccccc2N1 (stereo not given), the outcome was “inactive”.
In the case of Nc1cccc(O)c1, the outcome is reported as “inactive”.
In the case of CCOC(=O)[C@H](CCc1ccccc1)N[C@@H](C)C(=O)N1C(=O)N(C)C[C@H]1C(=O)O, the outcome is reported as “inactive”.
In the case of CCCCCCCCC1CCC(=O)O1 (stereo not given), the outcome is reported as “inactive”.
With CC(=O)c1ccc2c(c1)Cc1ccccc1-2 the outcome was “inactive”.
For Cc1ccc2c(c1)OCC(=O)CO2, the outcome was “inactive”.
For C=CC(OCC)OCC, the outcome was “inactive”.
In the case of COC(=O)CCc1ccc(OCC(O)CNC(C)C)cc1 (stereo not given), the outcome is reported as “inactive”.
% is scaled to controls: 0 for no effect and ±100 for the full control effect.
